Source: PubChem BioAssay (several laboratories)
This is a sample that favours compounds with a hit; in the whole collection about 2.1% have one here.
aDG glyco act = increases alpha dystroglycan glycosylation. Pro5-aDG cells, alpha-DG glycosylation AlphaScreen (IIH6); 0% Pro5, 100% B10-LARGE cell signal. activation, % at 10 µM. hit rate 0.22% among 360,000. AID 624168;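 active = activation of at least 8% versus controls, or a plate z-score of at least 8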;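 also: Pro5 are CHO cells carrying HIG-tagged alpha-DG that lacks glycosylation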
Env fusion inh = HIV envelope-mediated fusion inhibition; HeLa-JRFL Env/CEM21 cell fusion, luciferase; inhibition, % at 12.3 µM; hit rate 1.1% among 360,000; AID 651610;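 active = mean replicate inhibition score of at least 50 and every replicate individually at or above 50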
GalR3 antagonist = blocks the human galanin receptor 3; HEK293 GalR3-CNG cAMP membrane potential fluorescence; galR3 body fused to GalR1 C-terminus; inhibition, % at 3 µM; hit rate 0.44% among 360,000;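 active = inhibition above the screen-wide average plus 3 SD, cut at about 13% in these data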;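 also: forskolin and galanin both at EC90 stimulate the cells; cAMP rise reported by CNG channel membrane potential dye signal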
Target sequence (O60755 1-299 limits assumed): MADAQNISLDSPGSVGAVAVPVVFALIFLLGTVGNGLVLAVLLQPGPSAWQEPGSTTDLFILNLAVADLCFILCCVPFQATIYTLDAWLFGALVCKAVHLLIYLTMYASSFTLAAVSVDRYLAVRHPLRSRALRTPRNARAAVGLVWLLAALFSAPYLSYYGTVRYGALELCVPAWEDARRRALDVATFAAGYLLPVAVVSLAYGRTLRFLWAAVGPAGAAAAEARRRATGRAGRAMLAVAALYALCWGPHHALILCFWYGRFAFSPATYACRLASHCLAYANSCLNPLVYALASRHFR
Gli-Sufu block = blocks Gli-Sufu signaling in a luciferase reporter | hit rate 0.74% among 340,000 | AID 588413 | Sufu-KO-LIGHT fibroblasts, Gli luciferase reporter luminescence | inhibition, % at 5 µM;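 active = inhibition above about 55%, limit read from the data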
NR2F2 inh = inhibitors of human COUP-TFII (NR2F2); P24468; HEK293T NGFI-A luciferase reporter, luminescence; inhibition, % at 8.6 µM; hit rate 0.7% among 370,000;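 active = inhibition above a per-plate cutoff, mean inhibition of test wells between control levels plus 3 SD, cut at about 38% in these data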;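 also: cells cotransfected with COUP-TFII expression vector driving the NGFI-A reporter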
Target sequence (P24468 whole entry, looked up): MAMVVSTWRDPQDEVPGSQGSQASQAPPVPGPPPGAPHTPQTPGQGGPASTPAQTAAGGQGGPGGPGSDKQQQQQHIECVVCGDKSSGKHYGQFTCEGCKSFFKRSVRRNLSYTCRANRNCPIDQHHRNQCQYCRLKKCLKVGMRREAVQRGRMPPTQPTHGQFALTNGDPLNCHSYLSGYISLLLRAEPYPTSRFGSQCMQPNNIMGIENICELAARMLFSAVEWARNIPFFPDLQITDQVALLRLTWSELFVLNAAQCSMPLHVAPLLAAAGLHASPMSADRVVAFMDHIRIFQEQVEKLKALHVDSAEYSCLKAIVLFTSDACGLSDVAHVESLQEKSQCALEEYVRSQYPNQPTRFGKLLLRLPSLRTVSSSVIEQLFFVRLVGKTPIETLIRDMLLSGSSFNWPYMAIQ
Gli antag conf = confirmation of Gli-SUFU pathway antagonists | shares compounds with Gli-Sufu block | Sufu-KO-LIGHT cells, Gli luciferase reporter, luminescence | inhibition, % at 5 µM | hit rate 40% among 2,500;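 active = mean inhibition at 5 µM reaching about 45%, limit read from the data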
SufuKO cytotox = cytotoxicity counter-screen for Gli-SUFU antagonists. shares compounds with Gli-Sufu block. Sufu-KO-LIGHT cells cytotoxicity, ATP luminescence. cytotoxicity, % at 5 µM. hit rate 32% among 2,500. AID 651994;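 active = mean cytotoxicity at 5 µM above about 25%, limit read from the data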;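 also: cells exposed to compound overnight for roughly 16 to 18 hours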
Wnt3a cs = inhibits Wnt3a reporter, counter-screen for Gli-SUFU antagonists; Wnt-LIGHT cells, Wnt3a-driven luciferase reporter, luminescence; hit rate 20% among 2,500; AID 651995; shares compounds with Gli-Sufu block; inhibition, % at 6.25 µM;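 active = mean inhibition above about 25%, limit read from the data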
Large screens that a line does not name were inactive (follow-up assays come after a bar, where shown).

Cn1c(O)c(/C=C2\N=c3ccccc3=C2CCNC(=S)NC2CC2)c(=O)n(C)c1=O	none
O=C(O)[C@@H]1[C@@H](CO)[C@@H]2Cn3c(ccc(C4=CCCCC4)c3=O)[C@H]1N2C(=O)Cc1ccccn1	none (no result: aDG glyco act, GalR3 antagonist, Gli-Sufu block, NR2F2 inh)
CC=Cc1ccc2n(c1=O)C[C@@H]1[C@@H](CO)[C@H](C(=O)O)[C@H]2N1S(=O)(=O)c1ccccc1F (mixture of isomers)	none (no result: aDG glyco act, GalR3 antagonist, Gli-Sufu block, NR2F2 inh)
COC(=O)C[C@H]1CC[C@H]2NC[C@H](O)COC[C@@H]2O1	none (no result: aDG glyco act, GalR3 antagonist, Gli-Sufu block, NR2F2 inh)
C[C@@H]1CCC2[C@@H](C)C(=O)O[C@@H]3OC4(C)CCC1[C@@]23OO4 (stereo not given in full)	none (no result: aDG glyco act, Env fusion inh, GalR3 antagonist, NR2F2 inh)
O=C1/C(=C\c2cc3c(cc2Br)OCO3)N2CCC1CC2	none (no result: Env fusion inh, GalR3 antagonist, NR2F2 inh)
C=C(C=O)CC1CC(O)[C@]2(C)OC3CC4OC5C[C@]6(C)O[C@]7(C)CCC8OC9C[C@]%10(C)OC%11C(C)=CC(=O)OC%11CC%10OC9C[C@@H](C)C8OC7CC6O[C@]5(C)CC5OC5C4OC3CC2O1 (stereo not given in full)	Gli-Sufu block 75 (no result: Env fusion inh, GalR3 antagonist, NR2F2 inh)
CC(C)[C@H]1C(=O)O[C@H](C(C)C)C(=O)N(C)[C@@H](C(C)C)C(=O)O[C@H](C(C)C)C(=O)N(C)[C@@H](C(C)C)C(=O)O[C@H](C(C)C)C(=O)N1C	Gli-Sufu block 84 (no result: Env fusion inh, GalR3 antagonist, NR2F2 inh)
S=C(NCCc1ccccc1)N1Cc2cc(Br)ccc2-n2nncc2C1	Env fusion inh 57 (no result: Gli-Sufu block)
Cc1ccc(N2C(=O)NC(=O)/C(=C\c3cc(C)n(-c4sc5c(c4C#N)CCCC5)c3C)C2=O)cc1	Gli-Sufu block 59 | Gli antag conf 53 | SufuKO cytotox 42 | Wnt3a cs inactive
CCC(c1nnnn1Cc1ccccc1)N1CCC(n2c(=O)[nH]c3ccccc32)CC1 (stereo not given)	Env fusion inh 55 (no result: Gli-Sufu block)
COC(=O)C[C@H]1CC[C@@H]2NC[C@@H](O)COC[C@H]2O1	none (no result: aDG glyco act, GalR3 antagonist, Gli-Sufu block, NR2F2 inh)
CN1[C@@H]2Cn3c(cccc3=O)[C@H]1[C@@H](C(=O)NCC1CC1)[C@@H]2CO	none (no result: aDG glyco act, GalR3 antagonist, Gli-Sufu block, NR2F2 inh)
COc1ccc(CNCCc2c[nH]c3ccccc23)c(OC)c1C	Env fusion inh 71
CC1=C(N2CC2)C(=O)C(CO)=C(N2CC2)C1=O	Env fusion inh 80
CCOc1ccc(-n2c(O)c(C=Nc3ccc(N(CC)CC)cc3)c(=O)[nH]c2=O)cc1	Gli-Sufu block 97 (no result: Env fusion inh) | Gli antag conf inactive | SufuKO cytotox inactive | Wnt3a cs inactive
CCCCn1nnnc1C(CCc1ccccc1)N1CCC(n2c(=O)[nH]c3ccccc32)CC1 (stereo not given)	none (no result: Gli-Sufu block)
O=C1C=CC(=O)C2C1C1(Cl)C(Cl)=C(Cl)C2(Cl)C1(Cl)Cl (stereo not given)	Env fusion inh 66
Cc1sc2ccccc2c1CC1=NCCN1	Gli-Sufu block 61 (no result: Env fusion inh, GalR3 antagonist)
CC(=NNC(=S)N1CC2CCC(CC2)C1)c1nccs1	Gli-Sufu block 91
COc1ccc(-c2ccc3n(c2=O)C[C@@H]2[C@@H](CO)[C@H](C(=O)O)[C@H]3N2C(=O)c2ccccc2F)cc1	none (no result: aDG glyco act, GalR3 antagonist, Gli-Sufu block, NR2F2 inh)
C[CH2][Hg][S]c1ccccc1C(=O)O	Gli-Sufu block 76
CC12CCC(=O)C=C1C=CC1C2CCC2(C)C(O)CCC12 (stereo not given)	Env fusion inh 81
COC1=C(C)C(=O)C2=C(C1=O)C(CO)N1C(C#N)C3CC4C(C1C2N1CCOC41)N3C (stereo not given)	Env fusion inh 67
O=C(NN=Cc1ccc(N(CCCl)CCCl)cc1Cl)c1cccnc1	Env fusion inh 56
COc1ccc(CC(=O)N2CCN(C)CC2)cc1	none
CC(O)C1C=CC=CC(=O)OC2CC3OC4C5OC5(C)CCC4(COC(=O)C4OC4(C)C(O)CO1)C2(C)C31CO1 (stereo not given)	Gli-Sufu block 86, NR2F2 inh 91
CCN1C(=O)NC(=O)/C(=C/c2cc(C)n(-c3sc(C)c(C)c3C#N)c2C)C1=O	none
CCN1/C(=C\C=C\C2=[N+](CC)c3ccccc3C2(C)C)C(C)(C)c2ccccc21	Gli-Sufu block 94 (no result: Env fusion inh, GalR3 antagonist, NR2F2 inh)
COc1cc(C)c(CNCCc2c[nH]c3ccccc23)cc1C	Env fusion inh 81
O=C(O)[C@H]1[C@H](CO)[C@H]2Cn3c(ccc(-c4cccnc4)c3=O)[C@@H]1N2C(=O)Nc1cc(F)ccc1F	none (no result: aDG glyco act, GalR3 antagonist, Gli-Sufu block, NR2F2 inh)
COC(=O)[C@@H]1[C@@H](CO)[C@@H]2Cn3c(ccc(-c4ccccc4OC)c3=O)[C@H]1N2Cc1ccccc1	none (no result: aDG glyco act, GalR3 antagonist, Gli-Sufu block, NR2F2 inh)
CCCN1[C@@H]2Cn3c(ccc(-c4cccc(C(=O)N(C)C)c4)c3=O)[C@H]1[C@@H](C(=O)OC)[C@@H]2CO	none (no result: aDG glyco act, GalR3 antagonist, Gli-Sufu block, NR2F2 inh)
CCCCn1c(NS(=O)(=O)c2ccc(C)cc2)c(C(=O)OCC)c2nc3ccccc3nc21	none
COC(=O)c1nc(-c2ccc3c(n2)C(=O)C(N)=C(OC)C3=O)c(N)c(-c2ccc(OC)c(OC)c2O)c1C	Gli-Sufu block 58
c1ccc2c(c1)[IH]c1ccccc1-2	GalR3 antagonist 86, Gli-Sufu block 86, NR2F2 inh 59
OCC(Cl)CCl (stereo not given)	none (no result: Env fusion inh)
C[C@H]1CN([C@@H](C)CO)C(=O)CCCn2nncc2CO[C@@H]1CN(C)C(=O)Oc1ccc2ccccc2c1	none (no result: aDG glyco act, GalR3 antagonist, Gli-Sufu block, NR2F2 inh)
CCn1nc(/C=C/c2ccccc2)nc2c(=O)n(C)c(=O)nc1-2	Gli-Sufu block 91
CC[C@@]1(O)C(=O)OCc2c1cc1n(c2=O)Cc2cc3c(NC(=O)CN)cccc3nc2-1	Env fusion inh 69
COc1cccc(OC)c1C1=NCC(=O)Nc2c1oc1ccc(Br)cc21	Gli-Sufu block 57
O=C(Nc1cccc(OC(=O)N2CCOCC2)c1)N1CCOCC1	Env fusion inh 72
C[C@@H]1CN([C@@H](C)CO)C(=O)CCCn2cc(nn2)CO[C@@H]1CN(C)C(=O)Oc1cccc2ccccc12	none (no result: aDG glyco act, GalR3 antagonist, Gli-Sufu block, NR2F2 inh)
CCOP(=S)(OCC)Oc1cc(C)nc(C(C)C)n1	none
CCn1nc(-c2cccs2)nc2c(=O)n(C)c(=O)nc1-2	none (no result: Env fusion inh, GalR3 antagonist, Gli-Sufu block, NR2F2 inh)
CCOC(=O)[C@@H]1[C@@H]2NC(=S)N[C@@]1(C)Oc1ccccc12	none (no result: aDG glyco act, GalR3 antagonist, Gli-Sufu block, NR2F2 inh)
c1ccc2c(c1)-c1cccc3cccc-2c13	none (no result: Env fusion inh)
N#Cc1ccc(CN2Cc3ccccc3-n3nncc3C2)cc1	none (no result: Gli-Sufu block)
COc1cccc(CNCCc2c[nH]c3ccccc23)c1	none
